Screening data (PubChem BioAssay)
CYP2C9 activ: human CYP2C9 activators, primary screen, biochemical, luminescence. Cytochrome P450 2C9 (Homo sapiens), P11712. recombinant CYP2C9, luciferin-H conversion; stronger effect = higher value; factor 1 = untreated enzyme, 0 = blocked. activation factor at 5 µM. 1.4% of 96,000 active;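 active means activation factor of 2 or more for CYP2C9 at a 5 µM dose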
Target sequence (P11712 whole entry, looked up): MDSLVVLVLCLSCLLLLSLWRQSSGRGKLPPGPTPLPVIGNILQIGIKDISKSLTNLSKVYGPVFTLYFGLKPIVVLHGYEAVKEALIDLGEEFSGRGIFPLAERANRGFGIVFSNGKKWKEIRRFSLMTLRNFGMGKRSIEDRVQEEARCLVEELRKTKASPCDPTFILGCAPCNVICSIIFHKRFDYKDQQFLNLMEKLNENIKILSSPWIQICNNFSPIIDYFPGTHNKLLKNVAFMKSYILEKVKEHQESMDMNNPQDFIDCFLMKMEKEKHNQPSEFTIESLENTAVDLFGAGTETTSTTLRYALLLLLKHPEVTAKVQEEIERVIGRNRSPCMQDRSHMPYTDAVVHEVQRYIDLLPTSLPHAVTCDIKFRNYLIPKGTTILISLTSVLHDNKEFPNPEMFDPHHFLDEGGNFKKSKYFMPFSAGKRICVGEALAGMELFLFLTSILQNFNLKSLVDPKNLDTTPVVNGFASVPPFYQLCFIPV
CYP2C19 inh: blockers of cytochrome P450 2C19 activity – biochemical, luminescence, ADME assay, primary screen; inhibition, % at 5 µM; P33261; CYP2C19 Supersomes, luciferin-H EGE luminescence, 30 min; 21% of 96,000 active; AID 778, 2007;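 active means CYP2C19 inhibition above a set limit at 5 µM in the primary screen, cut at about 50% in these data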
CYP2C19 act: human CYP2C19 activators, primary screen, biochemical, luminescence. AID 1025, 2008. 96,000 tested, under 10 active. activation factor at 5 µM. Cytochrome P450 2C19 (Homo sapiens), P33261. recombinant CYP2C19, luciferin-H EGE luminescence; stronger effect = higher value; 0 = fully inhibited enzyme, 1 = untreated enzyme;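 active means activation factor of at least 2 at 5 µM in the primary screen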
PostGolgi ctrl: growth inhibition of yeast control strain, primary screen, counter-screen for post-Golgi transport modulator project; efflux-deficient yeast background strain, growth absorbance A615, 16 h; inhibition, % at 10 µM; 5% of 98,000 active; AID 738, 2007
CYP2C9 inh: blockers of cytochrome P450 2C9 activity – biochemical, luminescence, ADME assay, primary screen; P11712; AID 777, 2007; 20% of 96,000 active; CYP2C9 Supersomes, luciferin-H conversion; inhibition, % at 5 µM;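 active means blocking of liver enzyme CYP2C9 beyond about 50% at 5 µM, limit read from the data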
PostGolgi yeast: phenotypic screen on post-Golgi transport, primary screen; post-Golgi transport phenotypic cell assay; inhibition, % at 10 µM; 0.9% of 98,000 active; AID 739, 2007;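 further: yeast cells grown in 1536-well plates; yeast grown about 18 h at 30C before absorbance read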
Of the large screens only hits and unclear results are named; the others gave an inactive call. This is a sample that favours compounds with a hit; in the whole collection about 32% have one here. Unless noted, no stated cut-off is given here; in the data, active means inhibition above about 30%; inactive means the rest.

CCn1c(SCC(N)=O)nnc1-c1ccco1	none
COc1ccccc1-c1nnc2sc(COc3ccc(Cl)cc3)nn12	CYP2C19 inh 81, PostGolgi ctrl 35, CYP2C9 inh 88
CN1C=CC=C/C1=C(\C#N)c1nc2ccccc2[nH]1	none
CC(=O)Oc1ccc2c(c1)C(=O)c1ccccc1CO2	CYP2C19 inh 68
CCn1c(-c2cccc(Cl)c2)n[nH]c1=S	none
CSc1cccc(NC(=O)CN(C)S(=O)(=O)c2ccccc2)c1	CYP2C19 inh 86
CC(=O)c1cc2c(cc1NC(=O)CSc1nnc(C)s1)OCO2	none
Cc1cc(Cl)ccc1Oc1nccc(N(C)C)c1C#N	CYP2C9 inh 61
CCCCN1C(=O)C(O)(CC(=O)c2c(C)n[nH]c2C)c2cc(Br)ccc21 (stereo not given)	CYP2C19 inh 81
CCCCC(=O)Nc1ccc(NC(=O)c2ccc3c(c2)OCO3)cc1OC	CYP2C19 inh 86, CYP2C9 inh 59
Cc1ccc2[nH]c3c(=O)n(CCCN4CCOCC4)cnc3c2c1	CYP2C19 inh 68
CC(C)NC(=O)c1cc(-c2ccco2)nn1-c1ccc(Cl)cc1	none
COCCNc1nnc(SCC(=O)c2ccc3c(c2)OCO3)s1	CYP2C19 inh 53
O=C(Nc1ccccc1)N(Cc1cccs1)C1CCCC1	CYP2C19 inh 51, CYP2C9 inh 85
Cc1c(Cl)cccc1NC(=O)CCCN1C(=O)CCC1=O	none
COc1ccccc1NC(=O)Cn1nnc(-c2ccccc2NC(=O)c2cccs2)n1	none
O=C(Nc1ccc2c(c1)OCCO2)c1ccco1	none
O=C(OCn1nnc2ccccc2c1=O)C1CCCCC1	CYP2C19 inh 72.1, CYP2C9 inh 53.2
N#Cc1nc(-c2ccccc2Cl)oc1N1CCCCC1	CYP2C19 inh 86, CYP2C9 inh 81
O=C(Nc1cc(Cl)ccn1)C1CCN(S(=O)(=O)c2cccs2)CC1	none
C=CCn1cnc2scc(-c3ccc(CC)cc3)c2c1=O	CYP2C19 inh 93, CYP2C9 inh 53
O=C(/C=C/c1cccnc1)c1ccc(NC(=O)c2cccc(Br)c2)cc1	PostGolgi ctrl 40.0, CYP2C9 inh 70.3
CCN(CC)S(=O)(=O)c1ccc2oc(C(=O)N3CCOCC3)c(C)c2c1	none
COc1ccc(NC(=O)C2CCCN(S(=O)(=O)c3cccnc3)C2)c(OC)c1 (stereo not given)	CYP2C19 inh 59
CC(=O)c1ccc(Nc2ncnc3c2oc2ccccc23)cc1	none
Cc1[nH]n(-c2ccccc2)c(=O)c1-c1ccc(Cl)cc1	none
CC(=O)Nc1ccc(NC(=O)C(C)O/N=C/c2cccc([N+](=O)[O-])c2)cc1 (stereo not given)	CYP2C9 inh 60
Cc1nn(-c2ccccc2)c2c1C(c1ccco1)C(C#N)=C(N)O2 (stereo not given)	CYP2C9 inh 79
Nc1c2c(nc3ccn(Cc4ccccc4)c(=O)c13)CCC2	PostGolgi ctrl 44
CCC(C)C(NC(=O)c1ccccc1NC(=O)c1ccco1)C(=O)O (stereo not given)	none
COc1ccc2c(c1)C1C=CCC1C(c1cc3c(cc1Br)OCO3)N2 (stereo not given)	CYP2C19 inh 70, CYP2C9 inh 75
CCOc1ccccc1NC(=O)Cn1nnc(-c2ccc(OCC)c(OCC)c2)n1	CYP2C19 inh 89, CYP2C9 inh 85
COCC(C)n1c(SCC(=O)NC(=O)Nc2ccc3c(c2)OCCO3)nc2ccccc2c1=O (stereo not given)	CYP2C19 inh 52, CYP2C9 inh 78
Cc1ccc(/C=C2\OC(=O)c3ccccc32)cc1	none
CCOC(=O)NC(NCc1ccccc1Cl)(C(F)(F)F)C(F)(F)F	CYP2C19 inh 58
CCC(C)Sc1nc2c(c(=O)[nH]c(=O)n2C)n1Cc1ccccc1Cl (stereo not given)	none (no result: PostGolgi ctrl, PostGolgi yeast)
CC(C)Sc1nc(N)nc(-c2cccs2)c1C#N	PostGolgi ctrl 80, CYP2C9 inh 75
CCC1CC2(C)NC(=O)c3c(sc4c3CC(C)(C)OC4)N2C1=O (stereo not given)	none
Cn1c(=O)c2c(nc(N3CCNCC3)n2Cc2cccc3ccccc23)n(C)c1=O	none
O=C1C(C=NCc2cccnc2)=C(O)c2ccccc21	PostGolgi ctrl 40
COc1ccc(CC(=O)Nc2cc(Cl)ccc2O)cc1	CYP2C19 inh 92.5, CYP2C9 inh 58.7
CC(C)CNC(=O)COC(=O)c1cc(S(=O)(=O)N2CCCCC2)ccc1N1CCOCC1	CYP2C9 inh 68.8
C=C(c1ccc(OCCO)cc1)c1ccc(OCCO)cc1	none
O=C(NCCOc1ccccc1)C(c1ccccc1)c1ccccc1	none
Cc1c(OCc2nn[nH]n2)ccc2c3c(c(=O)oc12)CCC(C)C3 (stereo not given)	CYP2C19 inh 84.8, CYP2C9 inh 98.1
Cc1nc(N)sc1-c1csc(Nc2ccc(Cl)cn2)n1	PostGolgi ctrl 42 (no result: CYP2C9 activ, CYP2C19 inh, CYP2C19 act, CYP2C9 inh)
Cc1ccc2c(c1)c(CC(=O)Nc1ccc(F)cc1)c(C(=O)O)n2C	CYP2C9 inh 65
CCOC(=O)CC1=CC(C)(CC(=O)OCC)C(C#N)(C#N)C(N)=C1C#N (stereo not given)	CYP2C9 inh 79
COc1cccc(N2C(=O)C3CCCN3C2c2ccc(Cl)cc2)c1 (stereo not given)	CYP2C19 inh 69, CYP2C9 inh 50
O=C(C/C=N/OCc1c(Cl)cccc1Cl)c1ccc(Cl)cc1	none
CCSc1ncc(Cl)c(C(=O)Nc2sc3c(c2C(=O)NCc2cccnc2)CCCC3)n1	none
COc1cc2nc(SCc3ccc(C(F)(F)F)cc3)n(Cc3cccs3)c(=N)c2cc1OC	none
COc1cc2c(cc1OC)-c1nnc(-c3cccs3)n1C1(CCCC1)C2	none
CCOc1ccc(C2CC(=O)c3c([nH]c(C(=O)OC)c3C)C2)cc1OC (stereo not given)	CYP2C9 inh 51.7
CN(NS(=O)(=O)c1ccccc1)c1nc2ccccc2nc1C(F)(F)F	CYP2C19 inh 99, CYP2C9 inh 90
COc1ccc(S(=O)(=O)Nc2ccccn2)cc1OC	none
CCOC(=O)C1CCN(c2c(NCc3ccc(C(=O)NCCC(C)C)cc3)c(=O)c2=O)CC1	CYP2C9 inh 59.2
CC(=O)Nc1ccc(S(=O)(=O)Nc2ccc(S(=O)(=O)N3CCCCCC3)cc2)cc1	CYP2C9 inh 81.5
O=C1Nc2ccccc2/C1=C\c1cccn1-c1ccc(OC(F)(F)F)cc1	CYP2C9 inh 87.4
CCOC(=O)c1nc2nc(C)c(Cl)c(=O)n2[nH]1	none
COC(=O)C1=C(C)N(Cc2ccc(C)cc2)C(=O)C1	none
O=C1CS/C(=N\c2ccccn2)N1C1CCCCC1	none
CC1(C)CC(=O)C2=C(C1)Oc1ncn(CCCO)c(=N)c1C2c1ccccc1 (stereo not given)	none
c1ccc(-c2csc(-n3cnnn3)n2)cc1	CYP2C19 inh 62.4
O=C(CN1CCCC1)NCC12CC3CC(CC(C3)C1)C2	none
Oc1ccc(-c2nc3ncccn3c2Nc2ccc3c(c2)OCCO3)cc1	CYP2C9 inh 70
O=C(CSc1nnc(-c2ccco2)n1CC1CCCO1)c1ccc(F)cc1 (stereo not given)	none
